From article PMC7862700, “An all-to-all approach to the identification of sequence-specific readers for epigenetic DNA modifications on cytosine”

Assays:
Test in all cases: DAPPL (digital affinity profiling via proximity ligation, sequencing); 10 mM Tris-HCl pH 7.5, 50 mM NaCl, 1 mM DTT, 4% glycerol, room temperature, 30 min; GST-TFs on glutathione beads, 16-mer random dsDNA library, 0.1% formaldehyde crosslink after washing; high values mean tight binding
Settings in all cases: protein: recombinant; tags: N-terminal GST; dsDNA, one strand shown
FEV = biological target: T1, FEV (Homo sapiens, UniProt Q99581 1-238)
T1 sequence: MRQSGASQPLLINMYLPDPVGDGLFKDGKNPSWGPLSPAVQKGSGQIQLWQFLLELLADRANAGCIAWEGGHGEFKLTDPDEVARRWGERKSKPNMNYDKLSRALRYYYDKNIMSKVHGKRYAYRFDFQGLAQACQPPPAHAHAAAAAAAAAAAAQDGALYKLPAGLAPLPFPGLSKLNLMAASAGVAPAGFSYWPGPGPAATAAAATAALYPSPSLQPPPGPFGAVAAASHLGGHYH
Method in brief: (§1)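 Binding signal is given per hexamer as its read frequency for a factor divided by its frequency in the tag-only sample. GST-fused human transcription factors were expressed in yeast, captured on glutathione beads, barcoded with DNA and pooled with that sample, then incubated with 200 nmole of a 16-mer random double-stranded DNA library in Tris/NaCl/DTT/glycerol buffer for 30 min at room temperature. The pools were then washed, crosslinked, proximity-ligated, amplified by PCR and sequenced on an Illumina NextSeq500.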

ETV5 = ETV5 (Homo sapiens, UniProt P41161 1-510)
ETV5, sequence (P41161 whole entry): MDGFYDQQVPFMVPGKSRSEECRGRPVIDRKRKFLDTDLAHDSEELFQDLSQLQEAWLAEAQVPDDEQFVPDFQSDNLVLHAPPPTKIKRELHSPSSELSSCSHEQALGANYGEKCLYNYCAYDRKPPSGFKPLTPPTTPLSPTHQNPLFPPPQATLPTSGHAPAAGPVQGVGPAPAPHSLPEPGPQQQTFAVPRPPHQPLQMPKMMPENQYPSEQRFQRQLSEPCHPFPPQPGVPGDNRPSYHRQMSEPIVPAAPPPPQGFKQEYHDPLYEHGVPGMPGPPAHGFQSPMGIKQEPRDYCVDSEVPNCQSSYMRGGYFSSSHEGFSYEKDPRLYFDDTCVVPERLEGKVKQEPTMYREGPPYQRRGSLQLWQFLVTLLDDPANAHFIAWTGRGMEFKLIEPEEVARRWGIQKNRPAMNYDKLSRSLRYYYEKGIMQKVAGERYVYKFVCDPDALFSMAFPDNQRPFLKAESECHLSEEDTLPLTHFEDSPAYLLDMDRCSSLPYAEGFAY
Method in brief: as §1

SPIC = biological target: T2, SPIC (Homo sapiens, UniProt Q8N5J4 1-248)
T2 sequence: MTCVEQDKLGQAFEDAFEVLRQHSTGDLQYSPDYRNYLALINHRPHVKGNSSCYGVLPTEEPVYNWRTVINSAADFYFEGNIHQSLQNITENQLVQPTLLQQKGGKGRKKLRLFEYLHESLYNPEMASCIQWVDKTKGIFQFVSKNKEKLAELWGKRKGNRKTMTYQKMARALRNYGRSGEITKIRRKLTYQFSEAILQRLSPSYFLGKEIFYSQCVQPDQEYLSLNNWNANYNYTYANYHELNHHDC
Method in brief: as §1

ELF4 = ELF4 (Homo sapiens, UniProt Q99607 1-663)
ELF4, sequence (Q99607 whole entry): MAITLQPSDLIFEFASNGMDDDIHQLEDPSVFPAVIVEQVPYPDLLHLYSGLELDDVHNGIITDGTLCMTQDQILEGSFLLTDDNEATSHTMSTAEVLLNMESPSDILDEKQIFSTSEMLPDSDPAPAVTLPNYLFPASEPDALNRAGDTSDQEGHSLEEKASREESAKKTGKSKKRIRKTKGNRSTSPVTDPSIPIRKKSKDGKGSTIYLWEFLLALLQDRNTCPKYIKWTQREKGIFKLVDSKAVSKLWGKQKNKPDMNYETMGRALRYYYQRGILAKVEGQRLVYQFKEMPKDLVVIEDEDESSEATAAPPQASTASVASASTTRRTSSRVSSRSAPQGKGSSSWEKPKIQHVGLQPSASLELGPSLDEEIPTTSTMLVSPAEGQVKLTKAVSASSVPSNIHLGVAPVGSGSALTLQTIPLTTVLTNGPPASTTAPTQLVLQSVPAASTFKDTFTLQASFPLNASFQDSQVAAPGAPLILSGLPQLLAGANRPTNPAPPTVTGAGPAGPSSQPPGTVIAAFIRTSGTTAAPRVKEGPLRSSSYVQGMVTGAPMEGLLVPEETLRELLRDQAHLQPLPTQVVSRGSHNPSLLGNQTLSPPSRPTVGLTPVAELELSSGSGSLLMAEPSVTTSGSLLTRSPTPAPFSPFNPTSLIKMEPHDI
Method in brief: as §1

ELK4 = biological target: T3, ELK4 (Homo sapiens, UniProt P28324-2 1-405)
T3 sequence: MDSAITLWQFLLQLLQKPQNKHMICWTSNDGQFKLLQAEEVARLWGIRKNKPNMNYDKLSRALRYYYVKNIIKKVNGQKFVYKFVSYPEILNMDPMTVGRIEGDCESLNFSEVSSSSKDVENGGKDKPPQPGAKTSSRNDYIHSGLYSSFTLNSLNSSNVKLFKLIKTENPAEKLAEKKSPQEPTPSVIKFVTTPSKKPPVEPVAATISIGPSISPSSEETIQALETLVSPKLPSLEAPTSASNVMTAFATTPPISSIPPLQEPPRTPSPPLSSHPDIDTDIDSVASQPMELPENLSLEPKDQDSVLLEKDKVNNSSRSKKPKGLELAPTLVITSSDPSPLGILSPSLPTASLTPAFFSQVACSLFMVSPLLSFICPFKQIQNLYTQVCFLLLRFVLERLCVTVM
Method in brief: as §1

ETV2 = biological target: T4, ETV2 (Homo sapiens, UniProt O00321 1-342)
T4 sequence: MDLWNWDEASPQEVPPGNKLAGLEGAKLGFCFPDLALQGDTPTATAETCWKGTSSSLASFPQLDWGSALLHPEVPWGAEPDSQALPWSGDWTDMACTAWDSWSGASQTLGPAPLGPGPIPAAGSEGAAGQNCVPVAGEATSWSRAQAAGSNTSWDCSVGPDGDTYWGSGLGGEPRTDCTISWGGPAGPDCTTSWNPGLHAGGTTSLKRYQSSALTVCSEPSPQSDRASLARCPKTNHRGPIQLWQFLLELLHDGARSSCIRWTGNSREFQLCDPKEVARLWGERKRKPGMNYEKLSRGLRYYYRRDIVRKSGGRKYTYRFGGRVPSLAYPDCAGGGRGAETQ
Method in brief: as §1

ELF3 = biological target: T5, ELF3 (Homo sapiens, UniProt P78545 1-371)
T5 sequence: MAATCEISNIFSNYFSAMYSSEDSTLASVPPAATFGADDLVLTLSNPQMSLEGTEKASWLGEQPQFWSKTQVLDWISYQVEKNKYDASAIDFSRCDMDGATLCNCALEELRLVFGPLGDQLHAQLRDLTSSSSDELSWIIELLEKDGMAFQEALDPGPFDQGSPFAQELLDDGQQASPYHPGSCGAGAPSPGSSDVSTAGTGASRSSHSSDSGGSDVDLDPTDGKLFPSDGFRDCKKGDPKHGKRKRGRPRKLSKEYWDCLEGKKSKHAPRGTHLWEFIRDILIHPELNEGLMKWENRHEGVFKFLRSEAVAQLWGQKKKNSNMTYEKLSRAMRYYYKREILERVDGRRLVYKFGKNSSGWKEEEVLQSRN
Method in brief: as §1

ETV1 = ETV1 (Homo sapiens, UniProt P50549 1-477)
ETV1, sequence (P50549 whole entry): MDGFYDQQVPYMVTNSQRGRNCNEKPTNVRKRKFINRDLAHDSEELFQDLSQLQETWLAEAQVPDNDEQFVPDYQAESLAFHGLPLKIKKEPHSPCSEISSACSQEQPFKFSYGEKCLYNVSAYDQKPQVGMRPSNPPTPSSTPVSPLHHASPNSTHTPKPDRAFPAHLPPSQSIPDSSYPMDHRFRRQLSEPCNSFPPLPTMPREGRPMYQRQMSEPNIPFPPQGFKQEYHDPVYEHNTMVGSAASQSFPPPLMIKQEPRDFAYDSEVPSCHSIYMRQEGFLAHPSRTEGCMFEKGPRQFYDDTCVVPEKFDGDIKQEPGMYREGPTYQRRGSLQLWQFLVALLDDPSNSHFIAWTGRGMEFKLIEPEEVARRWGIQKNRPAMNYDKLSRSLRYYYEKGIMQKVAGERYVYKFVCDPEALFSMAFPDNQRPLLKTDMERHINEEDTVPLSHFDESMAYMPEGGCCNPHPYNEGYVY
Method in brief: as §1

ERF = biological target: T6, ERF (Homo sapiens, UniProt P50548 1-548)
T6 sequence: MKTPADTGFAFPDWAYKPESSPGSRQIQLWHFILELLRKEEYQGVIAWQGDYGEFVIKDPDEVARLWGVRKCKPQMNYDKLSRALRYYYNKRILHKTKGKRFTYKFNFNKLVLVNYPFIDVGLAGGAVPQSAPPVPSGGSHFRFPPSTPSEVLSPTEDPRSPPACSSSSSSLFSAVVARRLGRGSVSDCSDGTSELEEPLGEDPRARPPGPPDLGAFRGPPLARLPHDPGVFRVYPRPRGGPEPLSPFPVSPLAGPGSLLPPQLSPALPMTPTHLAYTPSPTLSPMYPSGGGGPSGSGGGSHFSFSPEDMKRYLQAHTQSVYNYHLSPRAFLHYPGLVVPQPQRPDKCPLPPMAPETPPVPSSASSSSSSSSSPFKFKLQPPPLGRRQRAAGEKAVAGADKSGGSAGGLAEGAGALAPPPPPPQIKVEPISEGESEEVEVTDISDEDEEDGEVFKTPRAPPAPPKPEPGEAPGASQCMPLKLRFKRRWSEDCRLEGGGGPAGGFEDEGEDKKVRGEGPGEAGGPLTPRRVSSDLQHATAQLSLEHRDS
Method in brief: as §1

ETV3L = biological target: T7, ETV3L (Homo sapiens, UniProt Q6ZN32 1-361)
T7 sequence: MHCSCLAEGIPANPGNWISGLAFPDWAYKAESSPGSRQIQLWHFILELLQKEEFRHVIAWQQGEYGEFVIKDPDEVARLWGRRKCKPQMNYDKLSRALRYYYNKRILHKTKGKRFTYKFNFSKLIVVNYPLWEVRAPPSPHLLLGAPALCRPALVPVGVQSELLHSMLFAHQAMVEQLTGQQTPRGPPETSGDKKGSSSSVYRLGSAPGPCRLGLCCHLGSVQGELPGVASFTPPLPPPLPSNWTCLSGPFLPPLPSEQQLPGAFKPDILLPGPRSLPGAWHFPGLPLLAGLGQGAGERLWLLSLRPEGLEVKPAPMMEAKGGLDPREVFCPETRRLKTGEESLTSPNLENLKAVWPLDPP
Method in brief: as §1

ETS2 = biological target: T8, ETS2 (Homo sapiens, UniProt P15036 1-469)
T8 sequence: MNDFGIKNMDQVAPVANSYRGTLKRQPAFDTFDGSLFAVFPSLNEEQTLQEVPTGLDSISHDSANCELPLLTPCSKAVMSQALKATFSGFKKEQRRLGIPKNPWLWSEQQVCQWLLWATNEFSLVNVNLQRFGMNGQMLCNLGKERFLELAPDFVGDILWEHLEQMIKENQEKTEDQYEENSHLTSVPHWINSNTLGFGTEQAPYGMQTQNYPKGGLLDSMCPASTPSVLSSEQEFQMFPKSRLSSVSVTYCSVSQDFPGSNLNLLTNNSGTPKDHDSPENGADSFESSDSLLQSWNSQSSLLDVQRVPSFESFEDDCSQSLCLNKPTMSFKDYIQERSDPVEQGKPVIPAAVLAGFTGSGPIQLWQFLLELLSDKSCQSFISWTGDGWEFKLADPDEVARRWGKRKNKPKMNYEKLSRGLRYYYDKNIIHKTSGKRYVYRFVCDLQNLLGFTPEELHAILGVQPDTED
Method in brief: as §1

SPDEF = biological target: T9, SPDEF (Homo sapiens, UniProt O95238 1-335)
T9 sequence: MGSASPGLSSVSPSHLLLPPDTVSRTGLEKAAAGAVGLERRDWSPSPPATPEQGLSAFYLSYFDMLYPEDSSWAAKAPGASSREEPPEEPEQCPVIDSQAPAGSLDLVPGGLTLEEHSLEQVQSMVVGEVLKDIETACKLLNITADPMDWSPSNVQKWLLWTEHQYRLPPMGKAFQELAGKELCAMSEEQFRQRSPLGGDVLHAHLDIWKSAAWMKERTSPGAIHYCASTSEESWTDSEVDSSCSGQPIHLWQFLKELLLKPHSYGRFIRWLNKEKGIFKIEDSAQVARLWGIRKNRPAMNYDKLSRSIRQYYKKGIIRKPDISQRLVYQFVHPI
Method in brief: as §1

ETV7 = biological target: T10, ETV7 (Homo sapiens, UniProt Q9Y603 1-341)
T10 sequence: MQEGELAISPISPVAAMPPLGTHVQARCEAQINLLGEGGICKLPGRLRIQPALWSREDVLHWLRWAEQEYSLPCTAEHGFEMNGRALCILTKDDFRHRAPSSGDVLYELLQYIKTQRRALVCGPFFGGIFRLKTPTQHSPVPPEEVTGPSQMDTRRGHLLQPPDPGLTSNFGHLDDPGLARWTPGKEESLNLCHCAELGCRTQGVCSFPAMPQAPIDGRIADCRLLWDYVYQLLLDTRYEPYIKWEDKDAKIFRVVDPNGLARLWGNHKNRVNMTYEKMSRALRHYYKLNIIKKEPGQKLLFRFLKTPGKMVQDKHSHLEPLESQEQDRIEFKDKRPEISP
Method in brief: as §1

ELF5 = biological target: T11, ELF5 (Homo sapiens, UniProt Q9UKW6-2 1-255)
T11 sequence: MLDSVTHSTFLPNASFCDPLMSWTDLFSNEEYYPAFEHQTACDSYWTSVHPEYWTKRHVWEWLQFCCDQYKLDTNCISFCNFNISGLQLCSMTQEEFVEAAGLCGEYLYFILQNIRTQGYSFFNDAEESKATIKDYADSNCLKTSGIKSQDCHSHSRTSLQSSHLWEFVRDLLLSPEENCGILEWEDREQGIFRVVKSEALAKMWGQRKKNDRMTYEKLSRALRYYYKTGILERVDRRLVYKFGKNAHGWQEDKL
Method in brief: as §1

ETV3 = biological target: T12, ETV3 (Homo sapiens, UniProt P41162-2 1-143)
T12 sequence: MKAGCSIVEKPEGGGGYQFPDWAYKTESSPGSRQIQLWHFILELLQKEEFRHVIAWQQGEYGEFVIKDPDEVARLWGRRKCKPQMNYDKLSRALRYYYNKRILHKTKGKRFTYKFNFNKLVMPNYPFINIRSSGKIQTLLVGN
Method in brief: as §1

ETV6 = ETV6 (Homo sapiens, UniProt P41212 1-452)
ETV6, sequence (P41212 whole entry): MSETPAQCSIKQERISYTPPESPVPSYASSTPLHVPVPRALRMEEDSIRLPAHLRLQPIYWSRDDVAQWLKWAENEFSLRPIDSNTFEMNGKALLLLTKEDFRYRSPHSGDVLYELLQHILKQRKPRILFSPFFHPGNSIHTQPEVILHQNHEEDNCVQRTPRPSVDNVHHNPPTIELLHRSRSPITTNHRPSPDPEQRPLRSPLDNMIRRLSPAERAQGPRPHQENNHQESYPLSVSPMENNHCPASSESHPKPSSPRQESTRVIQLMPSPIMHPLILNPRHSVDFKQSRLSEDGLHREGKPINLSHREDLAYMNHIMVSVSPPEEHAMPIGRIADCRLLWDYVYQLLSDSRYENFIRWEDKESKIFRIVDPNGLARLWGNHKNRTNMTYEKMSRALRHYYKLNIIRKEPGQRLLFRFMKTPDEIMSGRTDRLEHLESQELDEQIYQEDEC
Method in brief: as §1

Sequence	binding signal (FEV)	binding signal (ETV5)	binding signal (SPIC)	binding signal (ELF4)	binding signal (ELK4)	binding signal (ETV2)	binding signal (ELF3)	binding signal (ETV1)	binding signal (ERF)	binding signal (ETV3L)	binding signal (ETS2)	binding signal (SPDEF)	binding signal (ETV7)	binding signal (ELF5)	binding signal (ETV3)	binding signal (ETV6)
CCGCCG	1.55 fold enrichment (6-mer frequency, TF over GST control)	1.25 fold enrichment (6-mer frequency, TF over GST control)	1.22 fold enrichment (6-mer frequency, TF over GST control)	1.29 fold enrichment (6-mer frequency, TF over GST control)	1.27 fold enrichment (6-mer frequency, TF over GST control)	1.11 fold enrichment (6-mer frequency, TF over GST control)	1.23 fold enrichment (6-mer frequency, TF over GST control)	1.25 fold enrichment (6-mer frequency, TF over GST control)	1.18 fold enrichment (6-mer frequency, TF over GST control)	1.2 fold enrichment (6-mer frequency, TF over GST control)	1.22 fold enrichment (6-mer frequency, TF over GST control)	1.34 fold enrichment (6-mer frequency, TF over GST control)	1.2 fold enrichment (6-mer frequency, TF over GST control)	1.31 fold enrichment (6-mer frequency, TF over GST control)	1.31 fold enrichment (6-mer frequency, TF over GST control)	1.23 fold enrichment (6-mer frequency, TF over GST control)
AAGTGG	1.23 fold enrichment (6-mer frequency, TF over GST control)	1.17 fold enrichment (6-mer frequency, TF over GST control)	1.43 fold enrichment (6-mer frequency, TF over GST control)	1.12 fold enrichment (6-mer frequency, TF over GST control)	1.13 fold enrichment (6-mer frequency, TF over GST control)	1.02 fold enrichment (6-mer frequency, TF over GST control)	1.19 fold enrichment (6-mer frequency, TF over GST control)	1.2 fold enrichment (6-mer frequency, TF over GST control)	1.24 fold enrichment (6-mer frequency, TF over GST control)	1.17 fold enrichment (6-mer frequency, TF over GST control)	1.19 fold enrichment (6-mer frequency, TF over GST control)	1.06 fold enrichment (6-mer frequency, TF over GST control)	1.31 fold enrichment (6-mer frequency, TF over GST control)	1.24 fold enrichment (6-mer frequency, TF over GST control)	1.23 fold enrichment (6-mer frequency, TF over GST control)	1.3 fold enrichment (6-mer frequency, TF over GST control)
